Columns and labels:
Test in all cases: PBM binding z-score (relative to random genomic background probes); higher = stronger binding; sequences stand for … in GC…GCGATTGACAGCGTAGAATGAAGG
[1] = test system: RARb homodimer (NR concentration 270 nM)
Outline: (§1)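 Binding z-scores take random background probes as their reference. They come from custom Agilent 4×180K protein-binding microarrays incubated 1 h with ligand-free nuclear receptor dimers, with antibodies against each partner (one per run) detecting binding. Scanned fluorescence was regression-normalized.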

[2] = test system: RARg:RXRa (NR concentration 270 nM, RXRa partner concentration 90 nM)
Outline: as §1

[3] = test system: RARg homodimer (NR concentration 270 nM)
Outline: as §1

[4] = test system: RXRa DBDmut IVT, anti-RXR (DBD mutation: RXRa K156A/R161A, NR concentration 90 nM)
Outline: as §1

[5] = test system: RXRa homodimer (NR concentration 180 nM)
Outline: as §1

[6] = test system: THRa:RXRa (NR concentration 90 nM, RXRa partner concentration 90 nM)
Outline: as §1

[7] = test system: THRa homodimer (NR concentration 90 nM)
Outline: as §1

[8] = test system: VDR homodimer (NR concentration 270 nM)
Outline: as §1

Row | Sequence | PBM binding z-score [1] | PBM binding z-score [2] | PBM binding z-score [3] | PBM binding z-score [4] | PBM binding z-score [5] | PBM binding z-score [6] | PBM binding z-score [7] | PBM binding z-score [8]
1 | ATATGTCGGTTATCGGGTCATTCAGTTTGCGCAT | 2.64 | 2.72 | 2.04 | 1.42 | 2.51 | 3.14 | 2.54 | 3.21
2 | CGAACGAGGGCATGAATTGATAGCAAATGCCGAT | 0.244 | 0.899 | 1.3 | 2.24 | 0.708 | 0.857 | -0.496 | 0.297
3 | GCGACTGGGGCTAAGCAGGTTACCATAAGGTTGG | 0.946 | 0.126 | 0.179 | -0.481 | -0.00806 | 1.12 | 0.145 | -0.2
4 | CCTTACGGATCACGAGGTTATAGCACGACGAGCG | 1.15 | 0.741 | 0.714 | 0.575 | 1.62 | 1.52 | 1.08 | 1.06
5 | CCTATTAGTTGACCATAAGGGTAACCGAAGCTCG | 1.5 | 1.01 | 0.877 | 0.493 | 0.639 | 1.3 | 1.19 | 1.2
6 | AATACTGGGTCATCGTAGGCCAGAGTACGCACAG | 3.24 | 3.52 | 3.91 | 0.934 | 3.11 | 3.85 | 0.749 | 1
7 | CGTCCAAGGTCAGAGAGGTCAGTGGATGCCGAGT | 5.54 | 6.26 | 7.05 | 3.42 | 5.46 | 4.29 | 3.05 | 5.52
8 | TTCCCAAGGTGAAGGTCGTTGATCCCTCTGTAGA | 1.87 | 1.35 | 1.04 | -0.0232 | 1.74 | 2.52 | 1.11 | 0.952
9 | AGCATGAGGTTAAGATCAGGGAAACAGAATACAT | 0.891 | 2.08 | 1.62 | 0.954 | 2.58 | 2.66 | 0.635 | 0.646
10 | CCTCGGAGGACAACAGGAGGTCAGGGCTGCCAGA | 3.69 | 3.63 | 3.49 | -0.237 | 2.24 | 2.96 | 1.34 | 0.949
11 | TCAGACAGCTGAAGGTAACTCAGGTACGCAGTCG | -0.661 | -0.115 | -0.24 | 0.764 | 0.413 | 1.05 | -0.685 | -0.186
12 | TAGCCTAGGTCATGCGGGCCAGTAAAGTGTCGGC | 2.88 | 3.9 | 4.1 | 1.04 | 2.94 | 2.98 | 0.78 | 0.405
13 | ACTTACGGGTCAACCAGGTTATAGCACGCGTATA | 3.43 | 5.74 | 5.08 | 2.31 | 6.13 | 3.79 | 0.987 | 2.74
14 | TCGAGTAGGTTAGGGACATTCAGAATGGCGTCGA | 0.458 | 0.15 | 0.37 | 0.229 | 0.221 | 2 | 0.953 | 0.358
15 | TCATATAGGTAATACAGGTGAACGTCGGCATCTA | 0.903 | 0.819 | 0.771 | 1.86 | 1.55 | 1.18 | 0.563 | 0.482
16 | AATACAGGGTCATCGTAGGCCATAGTACGCACAG | 3.72 | 5.77 | 4.97 | 3.55 | 6.52 | 4.94 | 1.54 | 3.64
17 | GCTATTAGTTGAAAGGGCAACTGAATGATTCTCG | 1.9 | 1.45 | 1.31 | 0.912 | 1.25 | 0.832 | -0.217 | 0.256
18 | TCTAGCAGGCCAGAGGGTCAGTCAAGAGGTACGG | 2.16 | 1.59 | 1.82 | -0.232 | 1.43 | 0.734 | -0.934 | -0.429
19 | ATCTCTAGGTAACCAAGTTCAGTGAGTGCCGAAC | 1.55 | 0.591 | 0.796 | 1.34 | 0.412 | 1.52 | 0.776 | 2.83
20 | TCTCGGAGGACACGAATGGTCAGAGCTCGACATC | 0.664 | 0.332 | 1.29 | 0.733 | 0.156 | 1.01 | 0.00528 | -0.606
21 | CCGACTGGTGCAAGGTTACCATAACGCACAGCCA | 0.979 | 0.462 | 0.421 | 0.0825 | 0.899 | 1.08 | 0.473 | 0.112
22 | TCAGACAGGTGAAGGTAACTTAGGTACGCAGTCG | 0.872 | 0.797 | 0.756 | 1.19 | 1.14 | 1.86 | 0.691 | 0.508
23 | GCGACTGGGGCATCAGCAGGTTACCACAACTTAA | 1.08 | 0.941 | 0.32 | -0.0403 | 0.38 | 0.805 | -0.203 | -0.222
24 | GCAGACAGGTGAAACCCAGGTAACTCAGGGTGGC | 0.254 | 0.543 | 0.3 | -0.915 | 0.749 | 2.18 | 0.116 | -0.563
25 | AGAACGAGGGAACGCTGAGTTGATAGCAGAGTAG | -0.725 | -0.0293 | 0.175 | -0.477 | -0.0289 | -0.362 | -1.15 | 0.248
26 | TCTATTAATTGATTAGGGCAACCGAAACAGCGGA | 0.555 | 0.404 | 0.432 | 0.717 | 0.315 | 0.691 | 0.741 | 1.36
27 | TTTGCTAGGTCAGTTGGTCAGCTAACGAGCTGCC | 2.57 | 2.76 | 3.54 | 0.279 | 0.82 | 1.42 | 0.0567 | -0.505
28 | ACTAGCAGGCCGAGGGTCACTCAAGATTAGTCCG | 2.43 | 2.41 | 2.14 | 0.267 | 2.49 | 1.91 | -0.126 | 0.527

From the supplement of paper PMC6555819
